Experimental data reported in PubChem BioAssay (EPA / NIEHS).
Inconclusive results are not listed. Active and inactive are the calls of the source. How the source made its calls, unless noted: active means hit-call score of the fitted dose curve at least 0.9, where 1 is the maximum; inconclusive means response in the unintended direction; inactive means score below 0.9.

Key:
[1] = ATG_TAL_CIS: Attagene CIS-FACTORIAL HepG2 Assay for human TAL Basal Promoter (AID 2282966; active means hit-call score of the fitted dose curve at least 0.9, where 1 is the maximum; inactive means score below 0.9;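 further: background control endpoint measuring basal TAL promoter reporter mRNA not a specific factor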); conditions: HepG2 Attagene cis-factorial TAL promoter reporter; actives raise or lower the signal
Outline: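 Human hepatoma HepG2 cells, transfected with promoter-regulated reporter units, were treated 24 h. Reporter transcript levels, measured through RT-PCR and capillary electrophoresis, were fitted for gain or loss relative to DMSO.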

[2] = ATG_TGFb_CIS: Attagene CIS-FACTORIAL HepG2 Assay for human Transforming Growth Factor (TGF) (AID 2282967; active means hit-call score of the fitted dose curve at least 0.9, where 1 is the maximum; inactive means score below 0.9); conditions: HepG2 Attagene CIS TGFb reporter, mRNA transcription; actives raise or lower the signal
Outline: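 Cells were dosed for 24 hours, after which total RNA was reverse-transcribed and reporter sequences amplified, labeled and sized by capillary electrophoresis. Activity was fitted in both directions against DMSO.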

[3] = target: Estrogen receptor (Homo sapiens) (UniProt P03372); assay: ATG_ERa_TRANS: Attagene TRANS-FACTORIAL HepG2 Assay for human Estrogen Receptor alpha (ERa) (AID 2282970); conditions: HepG2 Attagene TRANS ERa GAL4 reporter, mRNA
Outline: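 Signal derives from fluorescence of labelled reporter PCR fragments separated by capillary electrophoresis. HepG2 cells transiently carrying multiple GAL4-UAS reporter units were treated 24 hours, and induction above DMSO baseline was fitted as activity.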

[4] = target: Steroid hormone receptor ERR1 (Homo sapiens) (UniProt P11474); assay: ATG_ERRa_TRANS: Attagene TRANS-FACTORIAL HepG2 Assay for human Estrogen-Related Receptor alpha (ERRa) (AID 2282971); conditions: HepG2 Attagene TRANS reporter, ERRa transactivation
Outline: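 Signal gain relative to DMSO for an ERRa-Gal4 chimeric receptor, read as reporter mRNA by RT-PCR/capillary electrophoresis. Human HepG2 liver cells, transient multiplex reporter transfection, 24 h chemical exposure.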

[5] = target: X-box-binding protein 1 (Homo sapiens) (UniProt P17861); assay: ATG_Xbp1_CIS: Attagene CIS-FACTORIAL HepG2 Assay for human X-box Binding Protein 1 (XBP1) (AID 2282972; active means hit-call score of the fitted dose curve at least 0.9, where 1 is the maximum; inactive means score below 0.9); conditions: HepG2 XBP1 cis-element reporter, Attagene multiplex; actives raise or lower the signal
Outline: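 Human hepatoma HepG2, cis-element reporter system, 24 h treatment; mRNA quantified by RT-PCR/CE fluorescence; fit relative to DMSO.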

[6] = target: Estrogen-related receptor gamma (Homo sapiens) (UniProt P62508); assay: ATG_ERRg_TRANS: Attagene TRANS-FACTORIAL HepG2 Assay for human Estrogen-Related Receptor gamma (ERRg) (AID 2282977); conditions: HepG2 Attagene TRANS reporter, ERRg transactivation;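 further: hits increase reporter signal over DMSO so potencies reflect activators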
Outline: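 Exogenous NR-Gal4 chimera activity was assessed in HepG2 cells bearing transfected GAL4-UAS reporters. After 24 h dosing, total RNA underwent RT-PCR, fluorescent primer extension and HpaI digestion before capillary electrophoresis, with gain of signal scored against DMSO.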

[7] = target: Oxysterols receptor LXR-beta (Homo sapiens) (UniProt P55055); assay: ATG_LXRb_TRANS: Attagene TRANS-FACTORIAL HepG2 Assay for human Liver X Receptor beta (LXRb) (AID 2282981); conditions: HepG2 Attagene TRANS GAL4-LXRb reporter, mRNA
Outline: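 Readout: fluorescent reporter mRNA fragments resolved by capillary electrophoresis after RT-PCR. System: transiently transfected human HepG2, exogenous LXRb-Gal4 chimera driving GAL4-UAS reporter, 24 h dosing. Activity fitted upward against DMSO baseline.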

[8] = target: Hepatocyte nuclear factor 4-alpha (Homo sapiens) (UniProt P41235); assay: ATG_HNF4a_TRANS: Attagene TRANS-FACTORIAL HepG2 Assay for human Hepatocyte Nuclear Factor 4 alpha (HNF4a) (AID 2282982); conditions: HepG2 HNF4a transactivation reporter, mRNA readout
Outline: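 Transient MRTU transfection of HepG2, 24 h dosing. Readout: reporter mRNA via RT-PCR + capillary electrophoresis, fluorescence; activity fit upward relative to DMSO control.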

[9] = ATG_M_06_TRANS: Attagene TRANS-FACTORIAL HepG2 Assay for M06 Transcription Factor (Internal Marker) (AID 2282983); conditions: HepG2 Attagene TRANS M06 internal marker reporter
Outline: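 Multi-reporter-transfected HepG2, 24 h treatment; reporter transcripts quantified via RT-PCR, primer-extension labelling and CE. DMSO-normalized gain-of-signal fit.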

[10] = ATG_M_32_TRANS: Attagene TRANS-FACTORIAL HepG2 Assay for M32 Transcription Factor (Internal Marker) (AID 2282984); conditions: HepG2 Attagene TRANS M32 internal marker reporter
Outline: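 Read-out: fluorescent reporter cDNA fragments resolved by capillary electrophoresis after RT-PCR of total RNA. Transfected HepG2 cells were exposed to chemical for 24 h. Activity scored in the positive direction relative to DMSO.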

[11] = target: Nuclear receptor subfamily 4 group A member 2 (Homo sapiens) (UniProt P43354); assay: ATG_NURR1_TRANS: Attagene TRANS-FACTORIAL HepG2 Assay for human Nuclear Receptor Related Protein 1 (NURR1) (AID 2282985); conditions: HepG2 Attagene TRANS reporter, mRNA readout
Outline: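 Read-out: reporter mRNA induction by RT-PCR plus capillary electrophoresis with fluorescence detection, after 24 h dosing of transfected HepG2 cells. Exogenous NR-Gal4 chimera activity drives GAL4-UAS reporter; activity fitted upward versus DMSO.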

[12] = target: Transcriptional activator Myb (Homo sapiens) (UniProt P10242); assay: ATG_Myb_CIS: Attagene CIS-FACTORIAL HepG2 Assay for human Myeloblastosis (Myb) Proto-Oncogene Transcription Factor (AID 2282986; active means hit-call score of the fitted dose curve at least 0.9, where 1 is the maximum; inactive means score below 0.9); conditions: HepG2 Attagene CIS-FACTORIAL Myb reporter transcription; actives raise or lower the signal
Outline: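 HepG2, transient MRTU transfection (cis-element promoters, endogenous TF activity), 24 h compound exposure. Readout: reporter mRNA via RT-PCR, 6-FAM labeling, HpaI digest, capillary electrophoresis. Gain/loss fit vs DMSO.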

[13] = target: Nuclear respiratory factor 1 (Homo sapiens) (UniProt Q16656); assay: ATG_NRF1_CIS: Attagene CIS-FACTORIAL HepG2 Assay for human Nuclear Respiratory Factor 1 (NRF1) Orphan Gene (AID 2282987; active means hit-call score of the fitted dose curve at least 0.9, where 1 is the maximum; inactive means score below 0.9); conditions: HepG2 NRF1 cis-element reporter, Attagene multiplex; actives raise or lower the signal
Outline: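 Endogenous NRF1-driven reporter transcription measured in transiently transfected human HepG2 liver cells. Readout: reporter mRNA by RT-PCR and capillary electrophoresis with fluorescence detection, 24 h post-dosing. Gain or loss of signal fitted relative to DMSO baseline.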

[14] = ATG_GAL4_TRANS: Attagene TRANS-FACTORIAL HepG2 Assay for GAL4 (Internal Marker) (AID 2282976); conditions: HepG2 Attagene TRANS GAL4 internal marker reporter
Outline: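 Liver HepG2 line bearing multiplexed GAL4-UAS reporter constructs; 24 h chemical treatment. Transcripts were quantified as fluorescent fragments on capillary electrophoresis after RT-PCR and HpaI cut, with activity fitted upward from DMSO.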

[15] = target: Glucocorticoid receptor (Homo sapiens) (UniProt P04150); assay: ATG_GR_TRANS: Attagene TRANS-FACTORIAL HepG2 Assay for human Glucocorticoid Receptor (GR) (AID 2282978); conditions: HepG2 Attagene TRANS GR reporter, mRNA transcription;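 further: activators score as hits since higher reporter transcript over DMSO is fitted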
Outline: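 Transient MRTU transfection of HepG2 (GAL4-UAS reporters, exogenous NR-GAL4 chimeras), 24 h dosing. Readout: reporter transcript via RT-PCR + capillary electrophoresis fluorescence. Positive direction vs DMSO baseline.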

[16] = target: Bile acid receptor (Homo sapiens) (UniProt Q96RI1); assay: ATG_FXR_TRANS: Attagene TRANS-FACTORIAL HepG2 Assay for Farnesoid X Receptor (FXR) (AID 2282979); conditions: HepG2 Attagene TRANS FXR-GAL4 reporter transcription;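 further: hits raise reporter mRNA above DMSO so AC50 marks FXR activation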
Outline: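 After 24 h chemical treatment of transfected HepG2 cells, GAL4-UAS reporter transcripts driven by an exogenous FXR-GAL4 fusion were measured by RT-PCR and capillary electrophoresis. Increases over DMSO were fitted.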

[17] = ATG_M_19_TRANS: Attagene TRANS-FACTORIAL HepG2 Assay for M19 Transcription Factor (Internal Marker) (AID 2282974); conditions: HepG2 Attagene TRANS-FACTORIAL M19 internal marker reporter
Outline: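 24 h chemical exposure of transiently transfected HepG2 (MRTU library). RNA → oligo(dT) RT → PCR → 6-FAM labelling → HpaI cut → CE fluorescence. Positive-direction fit vs DMSO baseline; background internal-marker readout.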

[18] = target: Nuclear receptor subfamily 1 group I member 3 (Homo sapiens) (UniProt Q14994); assay: ATG_CAR_TRANS: Attagene TRANS-FACTORIAL HepG2 Assay for human Constitutive Androstane Receptor (CAR) (AID 2282969); conditions: HepG2 Attagene TRANS-FACTORIAL CAR reporter;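 further: activators raise reporter mRNA above DMSO so AC50 marks induction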
Outline: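 Transiently transfected HepG2, multiplex TRANS reporters (CAR-Gal4 chimera driving GAL4-UAS reporter). 24 h dosing. Readout: reporter transcript by RT-PCR + capillary electrophoresis, fluorescence intensity; positive direction vs DMSO.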

[19] = target: Oxysterols receptor LXR-alpha (Homo sapiens) (UniProt Q13133); assay: ATG_LXRa_TRANS: Attagene TRANS-FACTORIAL HepG2 Assay for human Liver X Receptor alpha (LXRa) (AID 2282980); conditions: HepG2 Attagene TRANS reporter, LXRa transactivation
Outline: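 In this multiplexed TRANS system, compounds act on HepG2 cells carrying GAL4-UAS reporter units and a receptor-GAL4 fusion for 24 h. Induced reporter RNA is amplified, fluorescently labelled and sized by capillary electrophoresis, with DMSO as baseline.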

Measured: AC50

Estrogen-related receptor gamma (Homo sapiens), sequence (P62508 whole entry, looked up, the tested form may be a part): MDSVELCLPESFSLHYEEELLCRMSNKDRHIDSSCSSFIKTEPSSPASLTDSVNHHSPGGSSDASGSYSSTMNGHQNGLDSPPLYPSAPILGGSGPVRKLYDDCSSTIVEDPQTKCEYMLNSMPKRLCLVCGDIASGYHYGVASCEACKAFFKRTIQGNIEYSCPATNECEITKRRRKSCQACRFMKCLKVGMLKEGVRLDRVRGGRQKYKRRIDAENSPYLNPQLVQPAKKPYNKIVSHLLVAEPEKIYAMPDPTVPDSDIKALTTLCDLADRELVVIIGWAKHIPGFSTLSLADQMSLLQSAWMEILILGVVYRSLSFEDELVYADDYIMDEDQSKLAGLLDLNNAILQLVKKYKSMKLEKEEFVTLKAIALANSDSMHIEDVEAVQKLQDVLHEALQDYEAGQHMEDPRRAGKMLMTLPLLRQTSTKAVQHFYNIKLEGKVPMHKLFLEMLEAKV
Bile acid receptor (Homo sapiens), sequence (Q96RI1 whole entry, looked up, the tested form may be a part): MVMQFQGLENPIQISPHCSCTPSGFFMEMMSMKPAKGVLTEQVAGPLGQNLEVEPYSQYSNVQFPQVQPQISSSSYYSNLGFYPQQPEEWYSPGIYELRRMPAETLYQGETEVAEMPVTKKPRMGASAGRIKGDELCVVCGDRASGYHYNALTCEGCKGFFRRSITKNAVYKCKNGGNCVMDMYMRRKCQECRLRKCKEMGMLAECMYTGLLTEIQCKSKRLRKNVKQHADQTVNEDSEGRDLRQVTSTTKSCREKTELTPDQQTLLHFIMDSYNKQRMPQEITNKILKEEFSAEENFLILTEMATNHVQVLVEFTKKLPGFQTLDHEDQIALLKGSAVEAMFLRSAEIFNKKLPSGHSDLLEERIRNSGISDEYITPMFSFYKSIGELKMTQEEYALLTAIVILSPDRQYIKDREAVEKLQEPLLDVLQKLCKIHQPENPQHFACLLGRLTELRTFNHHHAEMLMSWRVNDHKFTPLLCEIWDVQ
Nuclear respiratory factor 1 (Homo sapiens), sequence (Q16656 whole entry, looked up): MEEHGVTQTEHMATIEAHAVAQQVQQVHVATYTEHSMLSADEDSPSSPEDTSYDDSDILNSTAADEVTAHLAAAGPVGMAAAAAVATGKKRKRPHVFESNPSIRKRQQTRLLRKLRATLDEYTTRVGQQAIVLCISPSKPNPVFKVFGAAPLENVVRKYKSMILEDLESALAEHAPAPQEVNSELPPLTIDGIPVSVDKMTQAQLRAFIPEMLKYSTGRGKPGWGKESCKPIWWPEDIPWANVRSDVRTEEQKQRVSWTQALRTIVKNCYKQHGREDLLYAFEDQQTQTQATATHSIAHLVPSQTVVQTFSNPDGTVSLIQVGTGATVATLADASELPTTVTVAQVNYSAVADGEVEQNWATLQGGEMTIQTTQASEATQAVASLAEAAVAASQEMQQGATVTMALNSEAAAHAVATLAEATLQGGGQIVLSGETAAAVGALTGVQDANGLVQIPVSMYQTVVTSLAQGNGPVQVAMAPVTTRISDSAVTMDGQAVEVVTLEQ
Estrogen receptor (Homo sapiens), sequence (P03372 whole entry, looked up, the tested form may be a part): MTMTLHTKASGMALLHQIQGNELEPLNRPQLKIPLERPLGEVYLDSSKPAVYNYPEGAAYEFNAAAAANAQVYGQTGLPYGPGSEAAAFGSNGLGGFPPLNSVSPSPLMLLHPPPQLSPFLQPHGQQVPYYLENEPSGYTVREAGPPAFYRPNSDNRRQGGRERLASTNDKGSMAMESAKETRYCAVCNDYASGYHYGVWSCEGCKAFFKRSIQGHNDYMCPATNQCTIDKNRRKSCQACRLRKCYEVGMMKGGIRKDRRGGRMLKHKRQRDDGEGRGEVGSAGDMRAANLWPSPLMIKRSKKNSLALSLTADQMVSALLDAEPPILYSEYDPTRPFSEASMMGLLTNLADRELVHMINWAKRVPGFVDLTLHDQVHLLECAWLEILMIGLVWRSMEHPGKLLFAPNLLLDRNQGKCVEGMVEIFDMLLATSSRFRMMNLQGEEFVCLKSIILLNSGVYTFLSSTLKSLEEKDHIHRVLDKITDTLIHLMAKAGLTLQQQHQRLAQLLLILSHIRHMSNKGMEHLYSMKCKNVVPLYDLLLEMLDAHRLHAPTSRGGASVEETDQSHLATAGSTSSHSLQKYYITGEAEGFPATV
Hepatocyte nuclear factor 4-alpha (Homo sapiens), sequence (P41235 whole entry, looked up): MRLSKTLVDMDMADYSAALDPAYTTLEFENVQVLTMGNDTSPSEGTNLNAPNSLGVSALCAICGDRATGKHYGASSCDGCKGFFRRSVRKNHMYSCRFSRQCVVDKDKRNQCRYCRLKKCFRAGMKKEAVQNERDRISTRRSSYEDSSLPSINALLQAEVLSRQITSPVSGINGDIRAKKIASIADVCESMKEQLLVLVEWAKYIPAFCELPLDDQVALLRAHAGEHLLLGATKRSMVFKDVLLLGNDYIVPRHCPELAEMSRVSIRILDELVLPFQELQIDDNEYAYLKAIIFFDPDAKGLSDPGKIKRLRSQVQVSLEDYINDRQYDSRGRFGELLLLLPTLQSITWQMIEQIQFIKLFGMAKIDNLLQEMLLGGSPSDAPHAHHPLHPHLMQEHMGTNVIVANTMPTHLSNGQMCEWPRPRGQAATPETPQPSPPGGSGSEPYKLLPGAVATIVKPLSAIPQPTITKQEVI
Transcriptional activator Myb (Homo sapiens), sequence (P10242 whole entry, looked up): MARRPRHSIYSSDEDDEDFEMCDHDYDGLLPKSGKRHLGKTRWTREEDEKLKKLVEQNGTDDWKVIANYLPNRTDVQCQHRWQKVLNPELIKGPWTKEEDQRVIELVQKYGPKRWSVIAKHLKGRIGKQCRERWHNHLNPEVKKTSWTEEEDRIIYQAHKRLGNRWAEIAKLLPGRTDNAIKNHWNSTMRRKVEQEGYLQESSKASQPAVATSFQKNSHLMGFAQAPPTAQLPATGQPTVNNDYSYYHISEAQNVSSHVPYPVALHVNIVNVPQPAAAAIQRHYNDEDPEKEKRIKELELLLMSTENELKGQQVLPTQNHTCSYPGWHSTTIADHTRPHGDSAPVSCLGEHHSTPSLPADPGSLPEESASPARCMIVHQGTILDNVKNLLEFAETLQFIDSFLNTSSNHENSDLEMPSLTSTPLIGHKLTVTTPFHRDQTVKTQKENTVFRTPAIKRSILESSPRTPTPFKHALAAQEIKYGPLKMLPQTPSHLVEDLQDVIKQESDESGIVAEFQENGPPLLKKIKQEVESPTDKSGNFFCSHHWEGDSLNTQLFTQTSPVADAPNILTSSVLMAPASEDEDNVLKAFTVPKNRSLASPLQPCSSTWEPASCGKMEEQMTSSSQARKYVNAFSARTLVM
X-box-binding protein 1 (Homo sapiens), sequence (P17861 whole entry, looked up): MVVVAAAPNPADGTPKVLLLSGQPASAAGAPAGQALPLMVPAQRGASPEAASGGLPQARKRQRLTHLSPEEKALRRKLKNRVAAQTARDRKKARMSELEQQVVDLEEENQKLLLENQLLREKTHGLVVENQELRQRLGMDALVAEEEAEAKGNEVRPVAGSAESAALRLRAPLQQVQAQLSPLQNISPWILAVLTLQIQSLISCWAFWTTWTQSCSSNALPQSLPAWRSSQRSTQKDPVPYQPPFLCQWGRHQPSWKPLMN
Glucocorticoid receptor (Homo sapiens), sequence (P04150 whole entry, looked up, the tested form may be a part): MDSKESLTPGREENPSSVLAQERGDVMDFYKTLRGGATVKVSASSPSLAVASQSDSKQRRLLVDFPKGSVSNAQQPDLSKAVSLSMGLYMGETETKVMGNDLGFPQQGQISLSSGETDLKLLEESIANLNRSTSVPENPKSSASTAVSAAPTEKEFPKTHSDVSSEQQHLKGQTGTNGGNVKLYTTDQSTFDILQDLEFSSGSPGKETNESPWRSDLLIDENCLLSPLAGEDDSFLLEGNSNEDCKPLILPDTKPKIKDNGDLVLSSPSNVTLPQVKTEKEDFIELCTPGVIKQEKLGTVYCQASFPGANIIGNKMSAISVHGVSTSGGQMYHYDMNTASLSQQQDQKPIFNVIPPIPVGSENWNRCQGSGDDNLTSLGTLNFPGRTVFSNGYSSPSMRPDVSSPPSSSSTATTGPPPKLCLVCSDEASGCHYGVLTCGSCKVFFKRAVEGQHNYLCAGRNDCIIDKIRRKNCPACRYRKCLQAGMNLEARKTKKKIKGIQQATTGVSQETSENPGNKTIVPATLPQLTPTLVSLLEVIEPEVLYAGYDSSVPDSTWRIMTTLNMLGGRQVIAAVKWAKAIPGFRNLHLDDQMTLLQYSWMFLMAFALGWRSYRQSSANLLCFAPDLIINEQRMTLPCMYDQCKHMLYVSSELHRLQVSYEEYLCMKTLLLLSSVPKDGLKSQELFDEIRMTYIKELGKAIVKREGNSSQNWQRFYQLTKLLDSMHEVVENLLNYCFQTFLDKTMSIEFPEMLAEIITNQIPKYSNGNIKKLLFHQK
Steroid hormone receptor ERR1 (Homo sapiens), sequence (P11474 whole entry, looked up, the tested form may be a part): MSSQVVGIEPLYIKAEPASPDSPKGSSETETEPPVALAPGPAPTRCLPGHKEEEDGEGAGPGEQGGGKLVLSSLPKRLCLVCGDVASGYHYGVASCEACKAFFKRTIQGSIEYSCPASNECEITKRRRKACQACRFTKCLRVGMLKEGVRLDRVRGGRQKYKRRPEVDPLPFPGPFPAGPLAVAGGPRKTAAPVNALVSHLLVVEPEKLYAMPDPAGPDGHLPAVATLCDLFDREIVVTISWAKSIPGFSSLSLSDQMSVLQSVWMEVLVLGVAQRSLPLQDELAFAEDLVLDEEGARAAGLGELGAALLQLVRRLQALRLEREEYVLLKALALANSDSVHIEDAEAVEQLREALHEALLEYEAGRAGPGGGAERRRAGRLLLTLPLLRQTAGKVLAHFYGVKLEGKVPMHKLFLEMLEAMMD
Nuclear receptor subfamily 1 group I member 3 (Homo sapiens), sequence (Q14994 whole entry, looked up, the tested form may be a part): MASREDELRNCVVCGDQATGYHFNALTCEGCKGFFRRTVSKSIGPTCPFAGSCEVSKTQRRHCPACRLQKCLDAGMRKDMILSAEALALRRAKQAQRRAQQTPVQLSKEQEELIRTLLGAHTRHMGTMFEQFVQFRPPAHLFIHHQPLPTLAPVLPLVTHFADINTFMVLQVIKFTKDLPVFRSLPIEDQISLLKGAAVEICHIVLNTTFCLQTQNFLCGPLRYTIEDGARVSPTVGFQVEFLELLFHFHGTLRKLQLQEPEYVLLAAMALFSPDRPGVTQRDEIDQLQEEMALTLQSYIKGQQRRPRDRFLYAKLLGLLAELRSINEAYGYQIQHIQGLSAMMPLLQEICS

COC(=O)c1ccc2cc(C(=O)OC)ccc2c1
inactive: [1] | [2] | [3] | [4] | [5] | [6] | [7] | [8] | [9] | [10] | [11] | [12] | [13]

C[C@]12CCC(=O)C=C1CC[C@@H]1[C@@H]2C(=O)C[C@@]2(C)[C@H]1CC[C@]2(O)C(=O)CO
inactive: [1] | [2] | [5] | [14] | [15] | [7] | [9] | [13]

Cc1oncc1C(=O)Nc1ccc(C(F)(F)F)cc1
inactive: [1] | [2] | [3] | [5] | [14] | [16] | [7] | [9] | [10] | [11] | [12] | [13]

c1ccc2c(c1)ccc1ncccc12
inactive: [1] | [2] | [4] | [5] | [17] | [14] | [6] | [15] | [8] | [9] | [11] | [12] | [13]

CC(C)(C)c1ccc(-c2ccc(C(C)(C)C)cc2)cc1
inactive: [1] | [2] | [3] | [5] | [7] | [8] | [9] | [10] | [13]

O=c1cc[nH]c(=S)[nH]1
inactive: [1] | [2] | [3] | [4] | [5] | [6] | [8] | [9] | [10] | [12]

CCCCCCCC[N+](C)(CCCCCCCC)CCCCCCCC
inactive: [1] | [2] | [3] | [5] | [17] | [10] | [12]

Cc1ccc(OC(=O)CC(C)C)cc1
inactive: [1] | [2] | [18] | [5] | [14] | [16] | [7] | [9] | [10] | [11] | [12] | [13]

c1ccc2c(c1)ccc1cc3c(ccc4ccccc43)cc12
inactive: [1] | [2] | [5] | [17] | [14] | [16] | [19] | [10] | [11] | [12] | [13]

O=C(Nc1ccccc1)c1ccccc1O
inactive: [1] | [2] | [4] | [6] | [15] | [7] | [8] | [9] | [11] | [12]
active: [3] 27.2 µM | [5] 44.4 µM

C[C@]12C=CC(=O)C=C1CC[C@@H]1[C@@H]2[C@@H](O)C[C@@]2(C)[C@H]1CC[C@]2(O)C(=O)CO
inactive: [1] | [2] | [4] | [5] | [17] | [14] | [6] | [7] | [9] | [11] | [13]
